# Test results taken from the supplement of paper PMC6518042.
# System: Pectobacterium parmentieri SCC3193
# Assay: DuctApe activity index (growth/respiration on compound as sole nutrient source, blank-subtracted) (activity index (0-3)); higher = stronger utilization of the compound, active = 3 or more
# Settings: nutrient role (plate category): nitrogen
# Description: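 Biolog Phenotype Microarray plates PM1, PM2A (carbon), PM3 (nitrogen) and PM4 (phosphorus/sulfur) inoculated with P. parmentieri SCC3193 in M9-C minimal salts medium with Biolog dye A, and read in the OmniLog for 46 h. Each well was tested in triplicate and the experiment was run twice. DuctApe computed a blank-subtracted activity index (AV, 0-3) from the mean curves; growth is positive at AV >= 3 and negative at AV <= 2.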
row,Structure (SMILES),DuctApe activity index
1,Nc1ccn([C@@H]2O[C@H](CO)[C@@H](O)[C@H]2O)c(=O)n1 [Cytidine],3 (active)
2,NC(=O)NC1NC(=O)NC1=O (configuration not stated) [Allantoin],0 (inactive)
3,O=C(O)CC[C@@H](C(=O)O)N1C(=O)c2ccccc2C1=O [N-Phthaloyl-L-Glutamic acid],0 (inactive)
4,CC(O)C(N)=O (racemic) [DL-Lactamide],0 (inactive)
5,NC(N)=O,0 (inactive)
6,Nc1nc2c(ncn2[C@@H]2O[C@H](CO)[C@@H](O)[C@H]2O)c(=O)[nH]1 [Guanosine],0 (inactive)

# Same assay, conditions: nutrient role (plate category): phosphate & sulphur
row,Structure (SMILES),DuctApe activity index
1,O=S(=O)(O)O [Sulfate],1 (inactive)
2,C[N+](C)(C)CCOP(=O)(O)O [Phosphoryl Choline],1 (inactive)
3,N[C@@H](COP(=O)(O)O)C(=O)O [O-Phospho-L-Serine],2 (inactive)
4,CC(=O)N[C@@H](CS)C(=O)O [N-Acetyl-L-Cysteine],1 (inactive)
5,Cc1cn([C@H]2C[C@H](OP(=O)(O)O)[C@@H](CO)O2)c(=O)[nH]c1=O [Thymidine 3`-Monophosphate],2 (inactive)
6,O=P(O)(O)O [Phosphate],1 (inactive)
7,N[C@@H](CCC(=O)N[C@@H](CS)C(=O)NCC(=O)O)C(=O)O [Glutathione],1 (inactive)
8,C=C(OP(=O)(O)O)C(=O)O [Phosphoenol Pyruvate],2 (inactive)
9,NC(N)=S [Thiourea],0 (inactive)
10,O=S1(=O)CCCC1 [Tetramethylene Sulfone],0 (inactive)
11,Nc1ncnc2c1ncn2[C@@H]1O[C@H](COP(=O)(O)O)[C@@H](O)[C@H]1O [Adenosine 5`-Monophosphate],1 (inactive)
